This note sets out measurements from publication PMC7862700, “An all-to-all approach to the identification of sequence-specific readers for epigenetic DNA modifications on cytosine”.

Common to all, as to experiment: DAPPL (digital affinity profiling via proximity ligation, sequencing); 10 mM Tris-HCl pH 7.5, 50 mM NaCl, 1 mM DTT, 4% glycerol, room temperature, 30 min; GST-TFs on glutathione beads, 16-mer random dsDNA library, 0.1% formaldehyde crosslink after washing; high values mean tight binding
One test has as its target T1, FEV (Homo sapiens, UniProt Q99581 1-238).
T1 sequence: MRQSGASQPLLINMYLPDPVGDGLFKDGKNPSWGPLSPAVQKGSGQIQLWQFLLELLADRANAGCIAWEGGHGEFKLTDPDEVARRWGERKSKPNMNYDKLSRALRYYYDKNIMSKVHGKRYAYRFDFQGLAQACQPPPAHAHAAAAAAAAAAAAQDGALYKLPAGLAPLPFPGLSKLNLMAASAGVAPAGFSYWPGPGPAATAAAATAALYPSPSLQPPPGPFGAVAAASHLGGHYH
Conditions: protein: recombinant; tags: N-terminal GST; dsDNA, one strand shown. The gist of the method:
(§1)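 Human transcription factors carrying a GST fusion were produced in yeast, bound to glutathione beads, tagged with DNA barcodes and pooled together with a tag-only sample. Each pool was held with 200 nmole of a random double-stranded 16-mer DNA library in Tris/NaCl/DTT/glycerol buffer for 30 min at room temperature, then washed, crosslinked in 0.1% formaldehyde, proximity-ligated with BsaI/T4 ligase (1 h, 37 °C), PCR-amplified and sequenced on an Illumina NextSeq500. Binding signal is the read frequency of each hexamer for a given factor divided by its frequency in the tag-only sample.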

In another test the target is ETV5 (Homo sapiens, UniProt P41161 1-510). As to conditions: protein: recombinant; tags: N-terminal GST; dsDNA, one strand shown. The gist of the method:
as §1

A further test addresses HSF1 (Homo sapiens, UniProt Q00613 1-529). Conditions: protein: recombinant; tags: N-terminal GST; chain copies: 3; dsDNA, one strand shown. The gist of the method:
as §1

The next test deals with T2, SPIC (Homo sapiens, UniProt Q8N5J4 1-248).
T2 sequence: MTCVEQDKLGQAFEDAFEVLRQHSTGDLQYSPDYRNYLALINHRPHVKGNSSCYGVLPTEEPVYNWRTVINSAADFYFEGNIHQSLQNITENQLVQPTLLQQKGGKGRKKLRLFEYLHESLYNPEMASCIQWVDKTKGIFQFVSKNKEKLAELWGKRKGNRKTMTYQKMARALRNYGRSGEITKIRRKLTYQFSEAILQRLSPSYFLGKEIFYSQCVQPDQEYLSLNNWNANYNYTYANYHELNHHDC
As to conditions: protein: recombinant; tags: N-terminal GST; dsDNA, one strand shown. The essentials:
as §1

The next test addresses ELF4 (Homo sapiens, UniProt Q99607 1-663). As to conditions: protein: recombinant; tags: N-terminal GST; dsDNA, one strand shown. The essentials: as §1
In a further test the target is T3, ELK4 (Homo sapiens, UniProt P28324-2 1-405).
T3 sequence: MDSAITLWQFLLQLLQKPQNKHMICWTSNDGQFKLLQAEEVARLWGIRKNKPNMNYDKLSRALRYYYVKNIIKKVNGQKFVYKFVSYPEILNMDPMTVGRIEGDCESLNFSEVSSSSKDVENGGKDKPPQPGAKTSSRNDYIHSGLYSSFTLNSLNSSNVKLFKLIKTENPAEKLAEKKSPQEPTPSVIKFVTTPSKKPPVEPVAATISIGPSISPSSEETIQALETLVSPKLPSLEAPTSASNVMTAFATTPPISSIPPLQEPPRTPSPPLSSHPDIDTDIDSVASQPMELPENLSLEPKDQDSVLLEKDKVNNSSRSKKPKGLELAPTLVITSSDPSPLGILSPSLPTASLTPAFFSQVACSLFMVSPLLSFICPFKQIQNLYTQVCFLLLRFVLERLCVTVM
As to conditions: protein: recombinant; tags: N-terminal GST; dsDNA, one strand shown. The essentials:
as §1

A further test deals with T4, ETV2 (Homo sapiens, UniProt O00321 1-342).
T4 sequence: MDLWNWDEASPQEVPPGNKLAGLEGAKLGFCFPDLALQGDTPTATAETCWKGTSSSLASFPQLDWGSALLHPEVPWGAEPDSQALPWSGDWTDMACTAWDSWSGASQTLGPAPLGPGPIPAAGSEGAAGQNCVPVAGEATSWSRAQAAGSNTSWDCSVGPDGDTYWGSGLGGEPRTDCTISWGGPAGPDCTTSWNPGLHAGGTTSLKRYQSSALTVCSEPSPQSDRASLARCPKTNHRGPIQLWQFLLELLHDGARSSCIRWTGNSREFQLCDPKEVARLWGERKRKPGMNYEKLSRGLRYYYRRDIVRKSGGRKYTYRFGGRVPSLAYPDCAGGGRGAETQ
Conditions: protein: recombinant; tags: N-terminal GST; dsDNA, one strand shown. The gist of the method: as §1

A further test concerns the target T5, ELF3 (Homo sapiens, UniProt P78545 1-371).
T5 sequence: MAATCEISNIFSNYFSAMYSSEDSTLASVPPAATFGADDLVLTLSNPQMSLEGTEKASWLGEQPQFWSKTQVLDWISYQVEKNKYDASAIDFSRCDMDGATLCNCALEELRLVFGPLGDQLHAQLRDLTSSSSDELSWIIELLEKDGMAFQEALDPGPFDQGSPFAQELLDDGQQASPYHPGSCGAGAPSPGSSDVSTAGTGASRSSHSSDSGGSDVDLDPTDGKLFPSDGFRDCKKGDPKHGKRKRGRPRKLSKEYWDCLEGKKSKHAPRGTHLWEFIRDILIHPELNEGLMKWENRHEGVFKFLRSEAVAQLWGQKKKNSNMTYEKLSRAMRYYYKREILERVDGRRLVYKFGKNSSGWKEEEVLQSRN
As to conditions: protein: recombinant; tags: N-terminal GST; dsDNA, one strand shown. The essentials:
as §1

A further test has as its target CRX (Homo sapiens, UniProt O43186 1-299). Conditions: protein: recombinant; tags: N-terminal GST; dsDNA, one strand shown. The essentials:
as §1

A further test addresses ETV1 (Homo sapiens, UniProt P50549 1-477). As to conditions: protein: recombinant; tags: N-terminal GST; dsDNA, one strand shown. The essentials:
as §1

The next test has as its target T6, ERF (Homo sapiens, UniProt P50548 1-548).
T6 sequence: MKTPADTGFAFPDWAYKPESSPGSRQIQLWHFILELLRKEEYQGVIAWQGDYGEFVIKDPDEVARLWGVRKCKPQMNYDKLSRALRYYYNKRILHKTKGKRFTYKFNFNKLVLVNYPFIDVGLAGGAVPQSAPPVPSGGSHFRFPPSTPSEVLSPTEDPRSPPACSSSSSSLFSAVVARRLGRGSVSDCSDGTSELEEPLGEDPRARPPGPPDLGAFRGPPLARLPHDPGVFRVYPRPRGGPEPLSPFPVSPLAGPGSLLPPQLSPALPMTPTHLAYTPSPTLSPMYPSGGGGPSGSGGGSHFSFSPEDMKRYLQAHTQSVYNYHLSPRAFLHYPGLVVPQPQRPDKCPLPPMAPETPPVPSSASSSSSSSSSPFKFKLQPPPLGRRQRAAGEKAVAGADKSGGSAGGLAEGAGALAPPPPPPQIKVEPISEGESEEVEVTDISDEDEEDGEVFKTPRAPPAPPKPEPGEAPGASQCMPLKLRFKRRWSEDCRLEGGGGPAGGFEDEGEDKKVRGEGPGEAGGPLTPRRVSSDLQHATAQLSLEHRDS
As to conditions: protein: recombinant; tags: N-terminal GST; dsDNA, one strand shown. The essentials: as §1

The target of another test is T7, ETV3L (Homo sapiens, UniProt Q6ZN32 1-361).
T7 sequence: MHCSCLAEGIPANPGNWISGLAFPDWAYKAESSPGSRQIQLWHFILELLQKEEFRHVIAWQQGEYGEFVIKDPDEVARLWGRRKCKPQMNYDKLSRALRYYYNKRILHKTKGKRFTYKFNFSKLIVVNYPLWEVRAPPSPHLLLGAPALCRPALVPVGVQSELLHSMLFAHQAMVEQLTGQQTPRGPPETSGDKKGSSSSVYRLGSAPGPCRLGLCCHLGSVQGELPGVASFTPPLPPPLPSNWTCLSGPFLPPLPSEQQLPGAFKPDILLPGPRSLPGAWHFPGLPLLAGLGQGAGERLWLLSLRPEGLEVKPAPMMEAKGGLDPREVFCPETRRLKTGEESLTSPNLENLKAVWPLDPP
As to conditions: protein: recombinant; tags: N-terminal GST; dsDNA, one strand shown. The gist of the method:
as §1

For the next test, the target named is T8, ETS2 (Homo sapiens, UniProt P15036 1-469).
T8 sequence: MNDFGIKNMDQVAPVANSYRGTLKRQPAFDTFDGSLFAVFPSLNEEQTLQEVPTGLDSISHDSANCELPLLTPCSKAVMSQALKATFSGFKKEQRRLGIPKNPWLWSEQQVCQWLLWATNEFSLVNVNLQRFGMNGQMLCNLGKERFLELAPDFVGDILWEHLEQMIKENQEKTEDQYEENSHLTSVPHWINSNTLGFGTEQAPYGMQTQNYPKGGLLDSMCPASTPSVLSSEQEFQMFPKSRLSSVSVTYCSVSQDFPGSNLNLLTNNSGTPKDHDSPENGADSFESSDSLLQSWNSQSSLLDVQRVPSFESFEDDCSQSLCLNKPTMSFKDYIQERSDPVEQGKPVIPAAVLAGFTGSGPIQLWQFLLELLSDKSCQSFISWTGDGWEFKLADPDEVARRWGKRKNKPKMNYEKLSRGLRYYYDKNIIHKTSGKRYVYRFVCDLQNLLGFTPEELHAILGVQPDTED
As to conditions: protein: recombinant; tags: N-terminal GST; dsDNA, one strand shown. The gist of the method: as §1

A further test deals with T9, SPDEF (Homo sapiens, UniProt O95238 1-335).
T9 sequence: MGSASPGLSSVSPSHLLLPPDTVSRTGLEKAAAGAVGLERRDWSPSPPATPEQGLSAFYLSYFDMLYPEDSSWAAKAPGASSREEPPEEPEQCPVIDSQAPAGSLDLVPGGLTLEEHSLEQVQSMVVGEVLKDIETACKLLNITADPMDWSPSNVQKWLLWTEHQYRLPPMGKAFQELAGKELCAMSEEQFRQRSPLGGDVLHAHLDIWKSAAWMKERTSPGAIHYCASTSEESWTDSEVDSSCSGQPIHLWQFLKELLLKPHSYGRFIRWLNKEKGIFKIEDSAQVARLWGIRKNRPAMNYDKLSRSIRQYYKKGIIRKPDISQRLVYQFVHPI
As to conditions: protein: recombinant; tags: N-terminal GST; dsDNA, one strand shown. The essentials:
as §1

In the next test the target is T10, ETV7 (Homo sapiens, UniProt Q9Y603 1-341).
T10 sequence: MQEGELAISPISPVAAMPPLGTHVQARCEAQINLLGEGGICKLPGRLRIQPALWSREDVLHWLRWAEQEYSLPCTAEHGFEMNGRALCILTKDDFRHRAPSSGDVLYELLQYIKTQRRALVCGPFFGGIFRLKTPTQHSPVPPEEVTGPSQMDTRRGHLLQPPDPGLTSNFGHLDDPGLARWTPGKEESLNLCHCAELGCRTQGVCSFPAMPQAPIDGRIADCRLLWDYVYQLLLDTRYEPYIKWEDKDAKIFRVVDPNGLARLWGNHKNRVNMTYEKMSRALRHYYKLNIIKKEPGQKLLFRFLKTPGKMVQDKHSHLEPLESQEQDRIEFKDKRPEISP
Conditions: protein: recombinant; tags: N-terminal GST; dsDNA, one strand shown. The gist of the method:
as §1

For the next test, the target named is T11, ELF5 (Homo sapiens, UniProt Q9UKW6-2 1-255).
T11 sequence: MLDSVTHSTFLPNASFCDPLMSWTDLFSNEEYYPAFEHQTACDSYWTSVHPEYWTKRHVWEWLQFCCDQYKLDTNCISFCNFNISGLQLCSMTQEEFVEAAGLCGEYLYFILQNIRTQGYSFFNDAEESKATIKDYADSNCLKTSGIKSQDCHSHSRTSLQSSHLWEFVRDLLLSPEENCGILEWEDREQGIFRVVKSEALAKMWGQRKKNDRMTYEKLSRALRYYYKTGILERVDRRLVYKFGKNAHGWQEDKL
As to conditions: protein: recombinant; tags: N-terminal GST; dsDNA, one strand shown. The gist of the method:
as §1

A further test has as its target T12, ETV3 (Homo sapiens, UniProt P41162-2 1-143).
T12 sequence: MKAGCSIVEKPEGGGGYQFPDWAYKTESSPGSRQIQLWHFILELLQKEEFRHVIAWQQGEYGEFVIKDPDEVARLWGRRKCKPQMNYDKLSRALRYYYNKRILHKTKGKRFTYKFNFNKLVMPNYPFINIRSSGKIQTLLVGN
As to conditions: protein: recombinant; tags: N-terminal GST; dsDNA, one strand shown. The gist of the method: as §1

The target in the next test is ETV6 (Homo sapiens, UniProt P41212 1-452). As to conditions: protein: recombinant; tags: N-terminal GST; dsDNA, one strand shown. The essentials: as §1
Chain of ETV6 (P41212 whole entry): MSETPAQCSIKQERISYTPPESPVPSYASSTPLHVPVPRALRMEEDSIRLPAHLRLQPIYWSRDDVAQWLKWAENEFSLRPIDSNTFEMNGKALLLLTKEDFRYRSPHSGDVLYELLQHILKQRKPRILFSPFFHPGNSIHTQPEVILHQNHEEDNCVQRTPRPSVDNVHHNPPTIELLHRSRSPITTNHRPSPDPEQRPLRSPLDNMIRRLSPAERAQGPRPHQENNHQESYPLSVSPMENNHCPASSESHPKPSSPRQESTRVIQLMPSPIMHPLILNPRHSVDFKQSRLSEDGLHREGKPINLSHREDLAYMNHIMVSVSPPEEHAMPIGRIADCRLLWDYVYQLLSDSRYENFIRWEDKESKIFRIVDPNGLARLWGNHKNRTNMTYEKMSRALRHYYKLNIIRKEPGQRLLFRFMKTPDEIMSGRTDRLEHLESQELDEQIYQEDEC

Chain of ETV1 (P50549 whole entry): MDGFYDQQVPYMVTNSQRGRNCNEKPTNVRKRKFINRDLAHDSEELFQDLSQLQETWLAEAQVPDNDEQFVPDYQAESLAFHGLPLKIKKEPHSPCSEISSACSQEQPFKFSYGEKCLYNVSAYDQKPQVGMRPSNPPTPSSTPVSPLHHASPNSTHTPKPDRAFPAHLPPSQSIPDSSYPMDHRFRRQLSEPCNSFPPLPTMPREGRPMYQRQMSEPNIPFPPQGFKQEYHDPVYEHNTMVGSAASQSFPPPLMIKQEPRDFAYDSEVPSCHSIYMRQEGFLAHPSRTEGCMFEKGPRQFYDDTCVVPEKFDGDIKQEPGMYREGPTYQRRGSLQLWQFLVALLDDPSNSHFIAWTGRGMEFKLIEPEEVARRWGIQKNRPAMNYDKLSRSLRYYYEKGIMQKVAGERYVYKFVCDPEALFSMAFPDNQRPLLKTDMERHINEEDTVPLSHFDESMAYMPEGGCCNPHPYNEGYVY
Chain of ETV5 (P41161 whole entry): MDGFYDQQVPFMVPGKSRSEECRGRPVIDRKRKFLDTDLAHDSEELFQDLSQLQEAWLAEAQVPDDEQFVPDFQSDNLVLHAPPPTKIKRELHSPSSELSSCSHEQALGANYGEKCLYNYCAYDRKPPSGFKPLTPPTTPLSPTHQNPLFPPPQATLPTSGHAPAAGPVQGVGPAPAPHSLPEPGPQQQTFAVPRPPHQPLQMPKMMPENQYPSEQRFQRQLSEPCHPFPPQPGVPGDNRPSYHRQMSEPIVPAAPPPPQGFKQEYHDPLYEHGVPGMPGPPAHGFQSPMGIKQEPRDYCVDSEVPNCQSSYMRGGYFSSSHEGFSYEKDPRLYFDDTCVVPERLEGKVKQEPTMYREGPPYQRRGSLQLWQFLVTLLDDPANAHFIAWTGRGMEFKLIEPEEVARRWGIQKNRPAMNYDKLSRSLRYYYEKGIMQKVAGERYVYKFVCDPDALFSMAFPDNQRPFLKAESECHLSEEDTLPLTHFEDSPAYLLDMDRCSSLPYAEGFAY
Chain of ELF4 (Q99607 whole entry): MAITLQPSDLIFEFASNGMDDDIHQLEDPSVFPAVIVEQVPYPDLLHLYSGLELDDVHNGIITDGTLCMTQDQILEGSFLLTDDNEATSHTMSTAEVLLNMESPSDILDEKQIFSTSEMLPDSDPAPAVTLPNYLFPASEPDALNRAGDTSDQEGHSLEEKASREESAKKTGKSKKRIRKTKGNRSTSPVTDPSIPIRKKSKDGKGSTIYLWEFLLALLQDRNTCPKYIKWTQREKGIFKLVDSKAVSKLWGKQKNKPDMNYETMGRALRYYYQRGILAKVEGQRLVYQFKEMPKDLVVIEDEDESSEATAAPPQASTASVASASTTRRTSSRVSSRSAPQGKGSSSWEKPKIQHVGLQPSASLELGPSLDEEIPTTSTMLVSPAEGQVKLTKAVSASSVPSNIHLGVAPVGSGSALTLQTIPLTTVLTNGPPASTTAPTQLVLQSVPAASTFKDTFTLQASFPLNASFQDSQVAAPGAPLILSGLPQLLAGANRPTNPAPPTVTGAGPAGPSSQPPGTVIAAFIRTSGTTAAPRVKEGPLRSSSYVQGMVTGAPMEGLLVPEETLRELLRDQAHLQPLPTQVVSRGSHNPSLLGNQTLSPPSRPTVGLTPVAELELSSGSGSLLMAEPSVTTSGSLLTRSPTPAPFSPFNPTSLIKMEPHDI
Chain of HSF1 (Q00613 whole entry): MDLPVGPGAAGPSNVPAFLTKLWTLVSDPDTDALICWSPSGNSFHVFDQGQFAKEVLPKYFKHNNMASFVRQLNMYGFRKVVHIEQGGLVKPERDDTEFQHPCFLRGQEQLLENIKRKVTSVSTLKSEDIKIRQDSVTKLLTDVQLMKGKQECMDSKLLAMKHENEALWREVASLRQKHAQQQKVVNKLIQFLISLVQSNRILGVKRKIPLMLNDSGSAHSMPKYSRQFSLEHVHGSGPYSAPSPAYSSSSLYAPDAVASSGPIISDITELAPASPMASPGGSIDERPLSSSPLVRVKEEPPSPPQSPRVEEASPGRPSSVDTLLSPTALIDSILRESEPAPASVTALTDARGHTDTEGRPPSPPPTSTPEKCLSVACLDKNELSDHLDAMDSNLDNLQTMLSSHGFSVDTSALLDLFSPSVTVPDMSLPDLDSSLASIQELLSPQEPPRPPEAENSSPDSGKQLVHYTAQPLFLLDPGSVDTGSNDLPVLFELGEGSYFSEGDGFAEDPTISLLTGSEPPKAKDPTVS
Chain of CRX (O43186 whole entry): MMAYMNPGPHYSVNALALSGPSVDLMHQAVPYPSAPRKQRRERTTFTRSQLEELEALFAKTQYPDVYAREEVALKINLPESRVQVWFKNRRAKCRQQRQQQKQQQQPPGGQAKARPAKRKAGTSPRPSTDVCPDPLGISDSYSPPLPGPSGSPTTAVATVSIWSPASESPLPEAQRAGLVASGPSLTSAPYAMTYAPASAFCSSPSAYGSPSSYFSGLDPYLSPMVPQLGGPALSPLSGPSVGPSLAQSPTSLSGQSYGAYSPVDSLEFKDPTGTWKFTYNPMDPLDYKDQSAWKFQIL

For the sequence CGATTA, the binding signal with FEV is 1.09 fold enrichment (6-mer frequency, TF over GST control); with ETV5 it was 1.08 fold enrichment (6-mer frequency, TF over GST control); in the test with HSF1, 2.19 fold enrichment (6-mer frequency, TF over GST control); with SPIC, 1.12 fold enrichment (6-mer frequency, TF over GST control); with ELF4 it was 1.14 fold enrichment (6-mer frequency, TF over GST control); in the test with ELK4, 1.18 fold enrichment (6-mer frequency, TF over GST control). The binding signal was 1.13 fold enrichment (6-mer frequency, TF over GST control) with ETV2; 1 fold enrichment (6-mer frequency, TF over GST control) with ELF3; 3.25 fold enrichment (6-mer frequency, TF over GST control) with CRX; 1.13 fold enrichment (6-mer frequency, TF over GST control) with ETV1; 1.07 fold enrichment (6-mer frequency, TF over GST control) with ERF; 1.23 fold enrichment (6-mer frequency, TF over GST control) in the test with ETV3L. Also, the binding signal was 1.08 fold enrichment (6-mer frequency, TF over GST control) with ETS2; 1.09 fold enrichment (6-mer frequency, TF over GST control) with SPDEF; 1.18 fold enrichment (6-mer frequency, TF over GST control) with ETV7; 1.11 fold enrichment (6-mer frequency, TF over GST control) in the test with ELF5; 1.18 fold enrichment (6-mer frequency, TF over GST control) with ETV3; 1.13 fold enrichment (6-mer frequency, TF over GST control) in the test with ETV6.
